Source: PubChem BioAssay
The list is not random: actives were taken first. Their share in the collection is about 3.1%.
CF NFkB block – inhibitors of PAF-induced NF-kB signaling, primary screen, cell-based, GFP fluorescence, uHTS. KKLEB NF-kB-GFP reporter, GFP fluorescence overnight. inhibition, % at 5 µM. actives 0.86% (n = 360,000). AID 588850, 2011;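 active = at least 50% inhibition at 5 µM, scaled per plate between neutral and stimulator controls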;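 note: PAF is a Pseudomonas aeruginosa culture filtrate used as stimulus; plate controls were PAF-stimulated DMSO wells for no effect and unstimulated DMSO wells for full effect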
MITF TRPM1 inh – inhibitors of MITF-dependent TRPM1 promoter reporter, primary screen, cell-based, SK-MEL-5, single point, luciferase; SK-MEL-5 TRPM1 promoter luciferase, 24 h; actives 0.83% (n = 330,000); inhibition, % at 12.5 µM; AID 488899, 2010;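 active = mean inhibition across replicates of 60% or more, whatever share of single replicates reaches that level; inconclusive = some that reach 60%, reason not given; inactive = mean inhibition across replicates below 60%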
KKLEB tox – cytotoxicity in KKLEB CF airway cells, primary screen, cytotoxicity control for CF NF-kB inhibitor project, cell-based, uHTS, fluorescence assay plates. actives 0.36% (n = 360,000). KKLEB CF airway cells viability, ATPlite luminescence, overnight; active compounds read low; cells stimulated with P. aeruginosa culture filtrate. AID 602141, 2011. activity change (cytotoxicity), % at 5 µM;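 active = corrected activity change at or below -50% at 5 µM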
HIF-2a inh – HIF-2a reporter inhibitors, primary screen, luminescence, 786-0 RCC cells; 786-0 RCC cells HIF-2a reporter, luciferase luminescence, overnight; inhibition, % at 18.8 µM; actives 0.72% (n = 360,000); AID 624352, 2012;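 active = inhibition of the luminescence signal of 40% or more relative to plate controls, in a single-dose primary screen at 18.75 µM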
Peg3 promoter – Peg3 promoter-driven luciferase inhibitors, primary screen, cell-based, HeLa, luciferase luminescence | HeLa PEG-Prom luciferase reporter, overnight | inhibition, % at 20 µM | actives 1.7% (n = 360,000) | AID 588405, 2011;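 active = inhibition of at least 50% at 20 µM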
ABHD5-PLIN5 inh – ABHD5-PLIN5 interaction inhibitors, primary screen, cell lysate, split luciferase complementation, luminescence; Perilipin-5 (Homo sapiens) + 1-acylglycerol-3-phosphate O-acyltransferase ABHD5 (Homo …; Split G. princeps luciferase complementation, 4 h; inhibition, % at 4 µM; actives 0.78% (n = 360,000);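 active = inhibition above the mean inhibition across every tested compound plus 3 SD, cut at about 22% in these data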;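 note: 0% = DMSO only wells and the 100% control is not disclosed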
Mdm2 MdmX conf – retested Mdm2-MdmX interaction blockers, confirmation, cell-based, luminescence, single concentration, set 2. inhibition, % at 8 µM. SaOS-2 split-luciferase Mdm2/MdmX complementation. actives 99% (n = 740). shares compounds with HIF-2a inh;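 active = mean inhibition of the luminescence signal across two replicates at or above 26 percent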
HIF-2a inh conf – HIF-2a reporter inhibitor retest, confirmation, luminescence, 786-0 RCC cells | shares compounds with HIF-2a inh | HIF-2a luciferase reporter luminescence, overnight | inhibition, % at 18.8 µM | actives 56% (n = 1,800) | AID 651580, 2012;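 active = mean inhibition across four replicates of at least 40 percent at the single tested concentration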
HIF-1a counter – HIF-1a luciferase reporter signal reduction – MiaPaCa-2 cells, single concentration, counter-screen for HIF-2a inhibitor project, confirmation | shares compounds with HIF-2a inh | inhibition, % at 18.8 µM | actives 72% (n = 1,800) | MiaPaCa-2 HIF-1a luciferase reporter, desferoxamine, overnight | AID 651589, 2012;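 active = mean inhibition of the reporter signal across four replicates at the single tested dose of 50% or more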
An asterisk follows results filed as active; u = inconclusive; x = no result given.

SMILES	CF NFkB block	MITF TRPM1 inh	KKLEB tox	HIF-2a inh	Peg3 promoter	ABHD5-PLIN5 inh	HIF-2a inh conf	HIF-1a counter	others
CCOC(=O)c1cccc(COC(=O)c2cccc(-c3nnc(-c4ccccc4)o3)c2)c1	7.0	4.8	-2.1	46.9*	-75.1	0.1	51.2*	-65.2
CCc1nc(Nc2ccncc2)c2oc3ccccc3c2n1	-60.2	3.4	-3.8	47.4*	33.5	1.6	25.8	81.9*
CC(C(=O)Nc1ccccc1-c1ccccc1)N(C)Cc1nc2ccccc2c(=O)[nH]1 (stereo not given)	12.9	13.9	-6.3	14.4	27.7	-0.4	x	x
Cc1cccn2c(=O)nc(SCC(=O)N3CCC(Cc4ccccc4)CC3)nc12	-1.6	1.5	16.6	14.8	12.2	0.8	x	x
Cc1ccccc1/C=C/C(=O)c1ccc([N+](=O)[O-])o1	x	x	x	x	x	x	x	x	Mdm2 MdmX conf=100.5*
NC(N)=N/N=C/c1ccc(OCc2ccccc2Cl)cc1	2.6	40.8	-18.0	93.0*	102.8*	6.0	-15.8	106.5*
CC(=O)Nc1ccc(NC2=C(Cl)C(=O)c3ccccc3C2=O)cc1	x	x	x	x	x	x	x	x	Mdm2 MdmX conf=103.2*
N=c1c2c(ncn1CCN1CCOCC1)Oc1cc(O)ccc1C2c1ccccc1 (stereo not given)	7.9	-2.1	-5.9	7.0	1.2	-2.0	x	x
CCCC(=O)Nc1c2c(nn1-c1ccc([N+](=O)[O-])cc1)CS(=O)(=O)C2	-5.9	5.4	5.8	23.0	3.1	2.5	x	x
COc1ccccc1-c1cc2nc(C)c(CCC(=O)NCc3ccco3)c(C)n2n1	12.5	14.6	4.7	48.5*	-2.1	6.9	55.3*	41.1
OC(COc1ccc(CNCCc2ccc(C(F)(F)F)cc2)cc1)CN1CCCCC1 (stereo not given)	11.2	94.0*	-7.7	22.8	104.0*	-0.5	x	x	Mdm2 MdmX conf=103.7*
COc1ccccc1COCC(O)CNCCc1ccc(C(F)(F)F)cc1 (stereo not given)	1.4	-9.3	-18.4	9.4	-12.2	-0.3	x	x
CCC(=O)N1CCN(c2ccc(NC(=O)c3ccc([N+](=O)[O-])o3)cc2Cl)CC1	86.2*	87.1*	-58.0*	93.7*	113.7*	-1.0	51.2*	90.1*
COc1ccc(N(C(=O)CCl)C(C(=O)NCCc2ccccc2)c2cccs2)cc1 (stereo not given)	90.2*	88.3*	-92.1*	96.4*	105.1*	12.9	98.2*	106.9*
O=C(Nc1nc(-c2ccco2)c(-c2ccco2)s1)c1ccc(F)cc1F	-17.0	-48.0	15.7	-5.5	-194.0	18.5	x	x
Cc1c(Cl)cccc1NC(=O)CCNC(=O)N1CC(=O)Nc2ccccc21	0.3	-2.6	-0.2	9.1	1.9	7.4	x	x
Cc1cc(NC(=O)CSc2nc(C(C)C)nc3sc(C)c(C)c23)no1	8.1	16.0	1.3	19.7	23.4	-1.6	x	x
COC(=O)[C@@H](NC(=O)N1CCC(Cc2ccccc2)CC1)C(C)C	-1.0	-3.9	-11.0	16.6	1.4	-4.1	x	x
CC(C)(C)c1ccc(Cn2nnc3c(=O)[nH]c(C4CCCN(C(=O)Cc5cccs5)C4)nc32)cc1 (stereo not given)	-7.8	-3.9	17.4	-22.9	33.8	-0.3	x	x
